These results are taken from PubChem BioAssay AID463173 (ICCB-Longwood Screening Facility, Harvard Medical School, 2010).

Structures are written as SMILES. Hit rate of the full screen: of about 52,000 compounds, about 1,700 (3.3%) were called active. Rule as the data show it: active = survival mostly below about 52% (no sharp cut-off); inactive = mostly above about 56%. This excerpt belongs to a sample that is enriched for actives.

The assay relates to Wild type. As to the kind of experiment: growth inhibition of S. aureus wild type versus tarO mutant, primary screen, teichoic acid synthesis inhibitors, RN4220, OD600 (AID 463173). The note with it: S. aureus RN4220 wild type/DeltatarO growth, OD600, 18 h, hits give low values, screened at 18.75 µg/mL (by protocol).
With `CN(CCCNC(=O)c1cc2c(Cl)nc3ccccc3c2s1)Cc1ccccc1`, the survival was 45% (inactive).
Regarding `Cc1ccc(C(=O)Nc2ccc3c(c2)N(C)C(=O)c2ccccc2S3)cc1F`, the survival is 72% (inactive).
`CCOC(=O)c1[nH]c(C)c(CCC(=O)Nc2c(C)cc(C)cc2C)c1C`: the survival was 127% (inactive).
With `COc1ccc(Nc2cc(C(=O)NCCCN(C)C3CCCCC3)c3ccccc3n2)cc1` the figure was 99% (inactive); with `C=Cc1ccc(Cn2c(=O)cc(C)c3c(C)nn(C)c32)cc1`, 0% (active).
Take `CC(C)(C)c1cc(-c2ccccc2)n[nH]1`: the survival was 132% (inactive).
Take `COc1cccc(CNC(=O)c2ccc3oc(=O)n(Cc4ccccc4)c3c2)c1`: the survival was -3% (active).
With `CCCCOc1cccc(C2c3c(-c4cc(C)ccc4O)n[nH]c3C(=O)N2CCOC)c1` (stereo not given) the figure was 25% (inactive); with `CCOC(=O)c1c(C)n(-c2ccccc2)c2ccc(OC(=O)COc3ccc(Cl)cc3)cc12`, 78% (inactive); with `CCOc1ccc(C(=O)CSc2nc3cc(C(=O)NC4CCCC4)ccc3c(=O)n2CC2CCCO2)cc1` (stereo not given), 0% (active).
With `CCCCN1C(=O)c2[nH]nc(-c3ccccc3O)c2C1c1cc(Br)c(O)c(OC)c1` (stereo not given) the figure was 10% (active); with `Cc1ccc2oc(=O)n(CCNC(=O)Nc3ccc(Cl)cc3)c2c1`, 79% (inactive); with `CC1=C(c2ccc(C)c(C)c2)S(=O)(=O)N=C1N1CCC(C(=O)NCCc2ccc(Cl)cc2)CC1`, 132% (inactive).
Next, `CCn1c(=O)c2cc(C(=O)N(C)c3cc(C)ccc3C)sc2c2ccccc21`: 125% (inactive); `Cc1n[nH]c(C)c1N1C(=O)c2cccc3c(N4CCCCC4)ccc(c23)C1=O`: 116% (inactive); `CCN(C(=O)Cn1c(C(=O)OC)cc2sccc21)c1cccc(C)c1`: 73% (inactive).
As to `CCOC(=O)c1c(-c2ccccc2)oc2ccc(NS(=O)(=O)c3ccc(C)cc3C)cc12`, the survival was 51% (inactive).
With `COc1ccc(C2C(=O)N(C3CCCCCC3)CC(=O)N2Cc2ccccc2)cc1` (stereo not given) the figure was 67% (inactive).
With `COC(=O)c1cc(S(=O)(=O)N2CCN(c3ccc(C)cc3C)CC2)cn1C` the figure was 65% (inactive).
For the compound `Cc1ccc(-n2ncc(C(=O)NCc3ccccc3C)c2-n2cccc2)cc1`, the survival was 88% (inactive).
For `COCCNC(=O)CCCN1C(=O)CCn2nc(-c3cccn3C)cc21`, the survival was 68% (inactive).
Next, `O=C(O)c1ccc(-c2nc3ccccc3[nH]2)cc1`: 106% (inactive).
On to `CCCN(CCC)C(=O)c1cc2c(=O)n3cccc(C)c3nc2s1`, for which the survival is 80% (inactive).
As for `COc1ccc(C)cc1NC(=O)CSc1nc2ccccc2nc1N1CCOCC1`, the survival is 72% (inactive).
With `COCCNC(=O)c1ccc(-c2nc(CN3CCc4ccccc43)c(C)o2)cc1` the figure was 75% (inactive); with `Cc1ccc(-c2nc(CCNC(=O)C(=O)Nc3ccc(C)c(C)c3)cs2)cc1`, -3% (active); with `COc1ccc(-c2cc(C(=O)Oc3ccccc3)c3cc(C)ccc3n2)cc1`, 11% (inactive).
Next, `Cc1cccc(C(=O)Nc2cccc(OCc3cc(=O)n4ccccc4n3)c2)c1`: 72% (inactive); `COc1ccc(C(C)=O)cc1CSc1nc(NCc2ccc(Cl)cc2)c2ccccc2n1`: 0% (active).
In the case of `CCOc1ccc(OCC)c(NC(=O)c2csc3c2CCCC3)c1`, the survival is -1% (active).
`Cc1cccc(-c2nc3ccccc3n3c(-c4ccccc4)c4c(=O)n(C)c(=O)n(C)c4c23)c1`: the survival is 121% (inactive).
With `CCN(Cc1ccccc1)S(=O)(=O)c1ccc(F)c(C(=O)Nc2cc(C(F)(F)F)ccc2Cl)c1` the figure was -1% (active); with `O=C(Nc1nnc(S(=O)(=O)N2CCc3ccccc32)s1)c1cccc(Cl)c1`, 12% (active); with `Cc1nn(C(=O)COc2ccccc2)c(C)c1Sc1ccccc1`, 94% (inactive).
With `COc1ccc(C)cc1NC(=O)NCc1cccn1Cc1ccccc1` the figure was 98% (inactive); with `CCN1CCN(c2ncc3c(n2)CCN(Cc2cc(Br)cs2)C3)CC1`, 1% (active).
As to `CCc1ccc(C2C(C(=O)Nc3ccccc3C)=C(C)Nc3nc(SCc4cccc(OC)c4)nn32)cc1` (stereo not given), the survival was 146% (inactive).
Regarding `Cc1ccc(S(=O)(=O)C2(C(=O)Nc3ccc(C)c(Cl)c3)CC2)cc1`, the survival is 4% (active).
`CCn1cc(CCC(=O)NCc2ccccc2OC)c2ccccc21`: the survival is 76% (inactive).
With `Cn1c(=O)c2c(-c3ccccc3)n3c(c2n(C)c1=O)C(c1cccc([N+](=O)[O-])c1)Nc1ccccc1-3` (stereo not given), the survival was 31% (inactive).
As to `COc1cc(C2NC(=O)c3c(sc4c3CCN(C)C4)N2)ccc1OC(=O)c1ccccc1` (stereo not given), the survival is 80% (inactive).
With `Cc1ccccc1CN1c2ccccc2-c2nc(SCC(=O)NCc3ccccc3)ncc2S1(=O)=O` the figure was -3% (active); with `COc1ccc(CNC(=O)CN2C(=O)COc3ccc(S(=O)(=O)Nc4ccccc4)cc32)cc1`, 87% (inactive).
In the case of `Cc1ccccc1CNC(=O)c1ccc(Cn2c(SCc3cccc(F)c3)nc3cccnc32)cc1`, the survival is 70% (inactive).
In the case of `O=C(CN1C(=O)C2(SCC(=O)N2c2ccc(F)c(F)c2)c2ccccc21)Nc1cccc(Cl)c1` (stereo not given), the survival was 68% (inactive).
With `Cc1cccc(C(=O)Nc2ccc(-c3nc4cc(C(C)C)ccc4o3)cc2)c1` the figure was 47% (inactive); with `COc1cccc(CNc2ccc3c(c2)ncn3C)c1OC`, 121% (inactive); with `c1ccc(-n2nnnc2N2CCCC2)cc1`, 102% (inactive).
For the compound `COc1ccccc1NC(=O)CSc1ncc2c(n1)-c1cc(Cl)ccc1N(Cc1ccccc1)S2(=O)=O`, the survival is 77% (inactive).
Consider `Cc1nc2nc(NCc3ccccc3Cl)[nH]n2c(=O)c1Cc1ccccc1`, for which the survival was 86% (inactive).
Next, `Cc1cc(C)c(Cn2c3ccccc3c3cnn(CC(=O)N4CCCCC4)c(=O)c32)c(C)c1`: 125% (inactive).
In the case of `CCOc1ccc(NC(=O)Cn2c(=O)cc(C)c3c(C)nn(-c4ccc(CC)cc4)c32)cc1`, the survival is 127% (inactive).
Next, `Cc1ccc(Cl)cc1N(C)C(=O)c1cc2c(Cl)nc3ccccc3c2s1`: 70% (inactive); `CC1(N)CCS(=O)(=O)C1` (stereo not given): 110% (inactive); `Cc1ccc(NC(=O)CCc2c(C)nn(-c3ccc(N4CCCCC4)nn3)c2C)cc1F`: 146% (inactive).
Turning to `Cc1ccc(S(=O)(=O)c2nc(-c3cccs3)oc2N2CCC(C)CC2)cc1`, the survival is -10% (active).
Next, `COc1ccc(OC)c(C2NC(=O)NC(C)=C2C(=O)Nc2ccc(F)cc2)c1` (stereo not given): 81% (inactive).
Next, `N#CCOc1nc(OCC#N)nc(OCC#N)n1`: -1% (active).
Next, `COc1ccccc1OCCCn1c(C2CC(=O)N(c3ccccc3Cl)C2)nc2ccccc21` (stereo not given): 93% (inactive); `CS(=O)(=O)Nc1ccc2c(c1)OCO2`: 94% (inactive).
In the case of `CC(C)OCCCNC(=O)C(=O)Nc1c2c(nn1-c1ccccc1)CS(=O)(=O)C2`, the survival is -6% (active).
For the compound `COc1cc(Cl)c(NC(=O)CN(C)S(=O)(=O)c2ccc3c(c2)CCCC(=O)N3)c(OC)c1`, the survival was 59% (inactive).
As to `CCOc1ccc(NC(=O)/C=C\C(=O)N(c2ccc(C(C)C)cc2)C(C(=O)NCc2ccco2)c2ccc(F)cc2)cc1` (stereo not given), the survival is 51% (inactive).
Turning to `CC1CCCCN1c1c(S(=O)(=O)c2ccc(Cl)cc2)cnc2ccccc12` (stereo not given), the survival is 3% (active).
On to `Cc1ccc(CCNc2nc3ccccc3c3nc(-c4ccccc4)nn23)cc1`, for which the survival is 73% (inactive).
With `O=C(CCSCc1ccccc1Cl)NCCc1ccccc1` the figure was 74% (inactive); with `O=C(c1noc2c1CCCCC2)N1CCN(c2cccc(C(F)(F)F)c2)CC1`, -3% (active); with `O=C(NCC1(c2ccccc2)CCCC1)C(=O)Nc1cccc(Br)c1`, 96% (inactive).
With `O=C(Nc1ccc(F)cc1)Nc1csc2c1CCCC2`, the survival is 12% (inactive).
As for `CC(C)(C)c1ccc(S(=O)(=O)NCc2nc3cccnc3n2Cc2ccccc2Cl)cc1`, the survival was 14% (active).
As to `Cn1c(=O)c2c(nc(NCc3ccccc3)n2Cc2ccccc2)n(C)c1=O`, the survival is 79% (inactive).
With `COc1ccc2nc(N(Cc3cccnc3)C(=O)c3ccco3)sc2c1` the figure was 70% (inactive).
With `CCC(C)S(=O)(=O)c1oc(-c2cccs2)nc1S(=O)(=O)c1ccccc1` (stereo not given) the figure was 16% (inactive); with `CCCS(=O)(=O)c1ncc(Cl)c(C(=O)N(Cc2ccccc2)Cc2ccco2)n1`, 44% (inactive).
Consider `COc1ccccc1N1CCN(C(=O)CCn2cnc3onc(-c4ccc(F)cc4)c3c2=O)CC1`, for which the survival was 87% (inactive).
With `Cc1cccc(-c2nc(CN3CCCC(C(=O)N4CCN(c5cc(Cl)ccc5C)CC4)C3)c(C)o2)c1` (stereo not given), the survival was 75% (inactive).
Regarding `COc1ccc(NC(=O)CN2C(=O)c3cccnc3Sc3ccccc32)cc1OC`, the survival was 81% (inactive).
For `Cc1ccc(NC(=O)c2cc(S(=O)(=O)NC3CCCCCC3)ccc2F)cc1F`, the survival is 79% (inactive).
With `Cc1ccc2oc(-c3ccc(NC(=O)c4cccc(F)c4)c(C)c3)nc2c1` the figure was 100% (inactive).
With `CCC(C(=O)NCc1ccccc1Cl)n1c(=O)c2cccn2c2ccccc21` (stereo not given) the figure was 76% (inactive); with `COC(=O)c1c(NC(=O)c2cc3nc(-c4ccc(OC)cc4)cc(C(F)(F)F)n3n2)sc2c1CCCC2`, 73% (inactive); with `C/C=C/C(=O)Nc1ccc(Cl)c(Cl)c1`, 108% (inactive).
Turning to `COc1cc(-c2noc(CSc3nc(-c4ccccc4)cc(=O)[nH]3)n2)cc(OC)c1OC`, the survival is 59% (inactive).
On to `Cc1ccc(CSc2nc3ccncc3n2Cc2nc(-c3ccc(Cl)cc3)oc2C)cc1`, for which the survival is 68% (inactive).
With `Cc1ccc2oc(-c3cc(NC(=O)c4oc5ccccc5c4C)ccc3Cl)nc2c1` the figure was 81% (inactive).
Next, `Cc1cc(C)nc(NS(=O)(=O)c2ccc(NC(=O)c3ccccc3O)cc2)n1`: 127% (inactive); `Cc1ccc(C)c2sc(N3CCN(C(=O)c4ccco4)CC3)nc12`: 159% (inactive); `CC1CCc2c(sc(NC(=O)c3ccccc3)c2C(=O)Nc2ccccc2)C1` (stereo not given): 64% (inactive).
Turning to `C=CCN(CC=C)C(=S)Nc1ccc2nc(C)c(C)nc2c1`, the survival is 110% (inactive).
Next, `Cc1cccc(C(=O)Nc2cccc(OCc3cc(=O)n4c(C)csc4n3)c2)c1`: 79% (inactive).
